This is a sample that favours compounds with a hit; in the whole collection about 10% have one here.
hNpr1 antagonist = human Npr1 receptor antagonism | HEK293 hNpr1 GloSensor cGMP, ANP-stimulated luminescence | Potency, µM (titrated, usually from 46.3 µM), usual class: inhibitors | hit rate 1.6% among 76,000; calls by dose curve; note: nearly all actives have a fitted effect of over 60% in size
Target sequence (P16066 whole entry, looked up): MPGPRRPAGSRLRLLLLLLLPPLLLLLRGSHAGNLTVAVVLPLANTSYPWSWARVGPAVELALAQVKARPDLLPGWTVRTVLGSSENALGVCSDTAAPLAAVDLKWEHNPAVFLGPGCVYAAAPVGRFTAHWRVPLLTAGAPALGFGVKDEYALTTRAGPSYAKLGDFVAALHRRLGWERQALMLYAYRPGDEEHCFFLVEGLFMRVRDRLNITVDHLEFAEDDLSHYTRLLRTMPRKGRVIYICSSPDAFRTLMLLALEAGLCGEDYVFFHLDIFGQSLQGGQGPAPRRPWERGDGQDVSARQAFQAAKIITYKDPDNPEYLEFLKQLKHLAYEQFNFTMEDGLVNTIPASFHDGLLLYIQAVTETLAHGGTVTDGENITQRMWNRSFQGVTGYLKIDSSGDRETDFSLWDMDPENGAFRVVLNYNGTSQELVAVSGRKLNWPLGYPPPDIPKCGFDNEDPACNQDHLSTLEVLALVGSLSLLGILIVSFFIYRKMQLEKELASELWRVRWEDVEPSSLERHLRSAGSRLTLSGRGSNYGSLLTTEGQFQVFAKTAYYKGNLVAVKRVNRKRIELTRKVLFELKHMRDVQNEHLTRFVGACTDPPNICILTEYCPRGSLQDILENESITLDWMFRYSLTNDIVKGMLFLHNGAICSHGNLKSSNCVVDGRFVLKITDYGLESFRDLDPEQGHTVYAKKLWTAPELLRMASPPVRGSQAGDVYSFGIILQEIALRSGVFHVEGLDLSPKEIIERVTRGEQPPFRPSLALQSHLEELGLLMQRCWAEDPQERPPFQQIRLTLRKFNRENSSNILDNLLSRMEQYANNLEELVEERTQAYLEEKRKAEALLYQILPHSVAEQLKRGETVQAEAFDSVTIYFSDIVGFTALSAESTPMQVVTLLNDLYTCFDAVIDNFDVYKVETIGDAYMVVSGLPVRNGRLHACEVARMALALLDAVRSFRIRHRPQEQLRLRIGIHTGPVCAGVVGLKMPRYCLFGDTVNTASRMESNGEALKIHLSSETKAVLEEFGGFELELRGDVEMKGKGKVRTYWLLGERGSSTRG
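Compound pre-incubated 30 min at room temperature on GloSensor-loaded HEK293 cells stably carrying hNpr1 and the pGS-40F cGMP biosensor. Stimulation uses hNppA at 0.1 nM final; luminescence is taken at baseline and 20 min post-agonist.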
HEK293 tox = cytotoxic compounds in HEK 293 cells; Potency, µM (highest dose often 115 µM), hits mostly inhibitors; hit rate 6.6% among 94,000; HEK 293 viability, ATP luminescence (CellTiter-Glo), 48-72 h; note: nearly all actives have a fitted effect of over 60% in size
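Read-out: CellTiter-Glo ATP luminescence. Cells: HEK 293, 250 cells/well. Exposure: 48 or 72 hr, 37 degree Celsius.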
3T3 cytotox = cytotoxic compounds in NIH 3T3 cells; NIH 3T3 viability, CellTiter-Glo ATP luminescence, 48-72 h; Potency, µM (titrated, usually from 96.7 µM), most hits filed as inhibitors; hit rate 4.3% among 94,000; AID 1345082; note: nearly all actives have a fitted effect of over 55% in size
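Viability of NIH 3T3 cells after 48 or 72 hr compound treatment at 37 °C was assessed by CellTiter-Glo, with luminescence imaged following a 10 min room-temperature step.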
FLuc inh = inhibitors of firefly (Photinus pyralis) luciferase; P08659; purified P. pyralis luciferase, luminescence, biochemical; Potency, µM (doses to about 115 µM), most hits filed as inhibitors; hit rate 2.5% among 76,000; note: nearly all actives have a fitted effect of over 65% in size
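Purified P. pyralis luciferase (10nM final) in 50mM Tris acetate pH 7.5, 10mM Mg acetate, 0.01% Tween-20, 0.05% BSA with 10uM D-luciferin and 10uM ATP. Compounds titrated qHTS. Luminescence imaged on CCD.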
GPT2 inh = blocks human glutamate pyruvate transaminase 2. hit rate 0.25% among 100,000. Potency, µM (series often up to 57.7 µM), most hits filed as inhibitors. Recombinant GPT2, coupled pyruvate oxidase/HRP Amplex Red fluorescence. AID 1671188; note: nearly all actives have a fitted effect of over 60% in size
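Recombinant GPT2 (10ng/uL) with 250uM a-KG and 2mM L-alanine, 30 min at room temperature, in HEPES pH 7.5 buffer. Pyruvate detected by pyruvate oxidase/HRP/Amplex Red fluorescence after 30 min in the dark; AOA (50uM) as positive control.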
Hits are given with their value; . = inactive; ? = inconclusive; / = no result given. Unless noted, calls come from the whole dose curve; as a rule, active = well fitted curve in the direction sought with a large enough effect; inconclusive = small, poorly fitted or top-dose-only effect, or another doubt; inactive = no such curve, though single readings can be large; an effect the other way counts as inactive or inconclusive.

SMILES	hNpr1 antagonist	HEK293 tox	3T3 cytotox	FLuc inh	GPT2 inh
COc1ccc(N2CC3CCC(C2)N3Cc2cccc(-c3cccnc3)c2)cc1	/	39.8µM	?	/	6.31µM
COc1ccc(F)cc1-c1cccc(C(=O)NCCNC(=O)C2CC2)c1	/	?	?	/	.
O=C(C1CCCCC1)N1Cc2[nH]cnc2C[C@H]1c1nc(-c2ccc3ccccc3c2)no1	.	?	79µM	?	.
Cc1nc(-c2cccc(Cl)c2)n(CC(=O)Nc2ccccc2)c(=O)c1CCO	.	44.7µM	?	.	.
COc1ccc(-c2cc(N3CCCC(NC(=O)c4cnccn4)C3)n[nH]2)cc1 (stereo not given)	.	?	?	?	.
FC(F)(F)Oc1ccc(Nc2cnc3ccc(N4CCOCC4)nn23)cc1	.	50.1µM	?	.	.
O=C(C[C@@H]1CCNC[C@@H]1Cc1cc(CSc2ccccc2)on1)N1CCN(c2ccccc2)CC1	.	?	25µM	.	.
O=[S+]([O-])(NC1CCN(Cc2ccc(-c3ccsc3)cc2)C1)c1cccc(C(F)(F)F)c1 (stereo not given)	/	28µM	16µM	/	.
CC(C)C(=O)N1CCN(c2nc3c(s2)CC(C(=O)NCCc2cccs2)CC3)CC1 (stereo not given)	.	79.4µM	.	.	.
COC1C(=O)N(C2CCN(C(=O)NCc3ccc(C)cc3)CC2)C12CCOCC2 (stereo not given)	.	.	.	.	.
O=C(c1ccc2ccccc2c1)N1C[C@@H]2C[C@H](C1)c1ccc(NS(=O)(=O)c3cccc(F)c3)c(=O)n1C2	.	?	?	.	.
CC(C)CN(CC(C)C)C[C@H]1O[C@H](Cc2cc(COc3ccccc3)on2)CC[C@@H]1O	.	100µM	100µM	.	.
COCCN1C(=O)c2ccccc2C(C(=O)N2CCOCC2)C12CCCCC2 (stereo not given)	.	.	.	.	.
Cc1cc(-c2cnc3n[nH]c(-c4ccc5c(c4)OCO5)c3n2)ccn1	.	.	?	.	.
FC(F)(F)c1cccc(CN2CCOC[C@H](Oc3cccnc3)C2)c1	.	?	?	.	.
CC(=O)Nc1ccc(-c2ccc(=O)n3c2[C@@H]2C[C@@H](CN(C(=O)COc4ccccc4)C2)C3)cc1	.	39.8µM	.	.	.
CCCN1CCCC12Cc1ccccc1CN(C(=O)C(C)C)C2 (stereo not given)	/	89.1µM	?	/	.
O=C(C[C@@H]1CCNC[C@@H]1Cc1cc(-c2ccccc2)on1)NCc1cccnc1	.	.	.	.	.
Cn1ncc2c(C(=O)N3CCCC3)cc(-c3ccccc3F)nc21	/	?	.	/	/
Cc1ccc(-c2noc([C@@H]3C[C@@H](O)CN3Cc3ccccc3O)n2)cc1F	.	?	44.7µM	50.1µM	.
CNC(=O)CCn1ncc2cc(OC3CCc4cccc(-c5cnn(C)c5)c43)ccc21 (stereo not given)	.	50.1µM	?	.	.
COc1ccccc1Nc1ccnc(N2CCCC(C(=O)NCCc3ccccc3)C2)n1 (stereo not given)	/	?	15.8µM	/	.
O=C(Nc1cccc(Cl)c1)c1ccc2oc(-c3ccnc(Cl)c3)nc2c1	/	?	?	/	.
Cc1ccccc1C(=O)NC1CCN(Cc2cccc(-c3ccc(F)c(F)c3)c2)CC1	/	50µM	?	/	.
c1ccc(CO[C@H]2COCCN(c3nc4ccccc4o3)C2)cc1	.	.	.	.	.
SMILES	hNpr1 antagonist	HEK293 tox	3T3 cytotox	FLuc inh	GPT2 inh
Cc1cccc(-c2nocc2CCC(=O)O)c1	.	.	.	?	.
CC(C)c1nc2c(c(-c3ccc(Cl)cc3)n1)CCN(Cc1ccc(F)cc1)CC2	/	39.8µM	?	/	.
CC1(C)C(=O)N(Cc2ccccc2)[C@H]2CN(CC3CCOCC3)C[C@@H]2[S+]1(=O)[O-]	.	.	?	.	.
CN(C)CCNC(=O)c1nc2nc(-c3ccccc3)c(-c3ccccc3O)cc2n1C	?	?	79µM	.	.
CCC(CC)C(=O)NC[C@@H]1C=C(C)[C@H](Cc2nc3ccc(C)cc3[nH]2)C[C@H]1C(C)C	.	63µM	?	.	.
CCOC(=O)C1CCN(C(=O)c2ccc3nnc(-c4ccccc4OC)n3c2)CC1	/	.	.	/	.
COc1ccc2[nH]c3c(c2c1)CCNC31CCN(C(=O)c2ccc(OC)nc2OC)CC1	.	11.2µM	.	.	.
O=C(NC1CCCN(c2cc(-c3ccc(F)cc3)[nH]n2)C1)c1cccnc1 (stereo not given)	.	?	.	?	?
O=C(NC1CCCN(c2ccc3nnc(-c4ccccc4)n3n2)C1)c1ccccc1 (stereo not given)	/	35.5µM	28.2µM	/	/
Oc1ccccc1CN1C[C@H](O)C[C@H]1c1nc(-c2ccccc2)no1	.	?	?	.	.
O[C@@H]1C[C@@H](c2nc(-c3ccccc3)no2)N(Cc2ncc[nH]2)C1	.	.	.	22.4µM	.
COc1ccc(NC(=O)O[C@@H]2CC[C@]3(C)C(CC[C@@H](O)[C@H]3CC(=O)NCc3ccccc3OC)[C@]2(C)CO)cc1 (stereo not given in full)	.	?	.	.	.
O=C(NC1CCN(Cc2cccc(-c3cccs3)c2)CC1)C1CCCC1	/	.	.	/	.
COc1ccc(OCC(O)CN2CCC(=O)N(Cc3ccccc3)Cc3cc4c(cc32)OCO4)cc1 (stereo not given)	/	45µM	?	/	/
COc1ccc(S(=O)(=O)Nc2nnc(CC(C)C)s2)cc1	/	/	/	/	.
COc1ccc2[nH]c(C(=O)N3CCC4(CC3)CC(O)CCO4)cc2c1 (stereo not given)	.	.	.	.	.
CC(=O)Nc1ccc(S(=O)(=O)N[C@@H]2C=C[C@@H](c3c(C)nn(-c4ccc(C(C)(C)C)cc4)c3C)C2)cc1	.	44.7µM	?	44.7µM	.
Cc1cnc(C2CCN(Cc3ccccc3)C2)n1Cc1ccccc1 (stereo not given)	/	?	?	/	.
CC#CCn1cc2c3c(cccc31)[C@H](CC(C)C)N[C@H](C(=O)NC(C)C)C2	.	50µM	71µM	.	.
Cc1nn(-c2ccc(C(F)(F)F)cc2)c(C)c1[C@@H]1C=C[C@@H](NS(=O)(=O)c2cccs2)C1	.	?	?	.	.

Assay outcomes: PubChem, National Center for Advancing Translational Sciences (NCATS)
